Assay results reported in PubChem BioAssay (Tox21).
Results filed as inconclusive are left out. Active and inactive are the calls of the source. Calls come from the whole dose curve; as a rule, active = well fitted activation curve with a large enough effect in the signal ratio in the repeat runs, with a control signal flat (not every such curve was filed as active); inconclusive = weak or mixed curves; inactive = flat fitted curve, though single readings scatter; the % refers to the signal ratio.

Assay: qHTS assay for small molecule activators of the heat shock response signaling pathway (AID 743210)
Conditions: HeLa HSE-bla reporter, beta-lactamase ratio, 5 h; series mostly up to 62.6 µM
Text: U.S. Tox21 Program National Center for Advancing Translational Sciences [NCATS] NIH Chemical Genomics Center [NCGC] U.S. Environmental Protection Agency [EPA] National Institutes of Environmental Health Sciences [NIEHS] National Toxicology Program [NTP] U.S. Food and Drug Administration [FDA] Tox21 Assay Overview: Various chemicals, environmental and physiological stress conditions may lead to the activation of heat shock response/ unfolded protein response (HSR/UPR). There are three heat shock transcription factors (HSFs) (HSF-1, -2, and -4) mediating transcriptional regulation of the human HSR. To identify the compounds that activate HSR signaling, HSE-bla HeLa cell line (Invitrogen, Carlsbad, CA, USA) containing a beta-lactamase reporter gene under the control of the heat shock response elements was used to screen the Tox21 10K compound library.
Tox21 Assay Protocol Summary: The CellSensor HSE-bla HeLa cells (Invitrogen, Carlsbad, CA, USA) were dispensed at 1500 cells/6uL/well into 1536-well black wall/clear bottom plates using a Multidrop combi (Thermo Fisher Scientific, Waltham, MA) dispenser. After the assay plates were incubated at 37 C and 5% CO2 overnight, 23 nL of compounds dissolved in DMSO, positive controls or DMSO only was transferred to the assay plate by a Pintool station (Kalypsys, San Diego, CA). The plates were incubated at 37 C for 5 h. After 1 uL of LiveBLAzerTM B/G FRET substrate was added using a Flying Reagent Dispenser (Beckman Coulter, Indianapolis, IN, USA), the plates were incubated at room temperature for 2.5 h, and fluorescence intensity was measured by an Envision plate reader (PerkinElmer, Shelton, CT).

Compound	outcome
CO[Si](OC)(OC)OC	inactive
Nc1[nH]c(=O)ncc1F	inactive
C=C(C)C1CC=C(C)C(O)C1 (stereo not given)	inactive
N[C@@H](CS)C(=O)O	inactive
CNC(=O)c1c(I)c(NC(=O)CCCCC(=O)Nc2c(I)c(C(=O)O)c(I)c(C(=O)NC)c2I)c(I)c(C(=O)O)c1I	inactive
Nc1nc2c(ncn2CCC(CO)CO)c(=O)[nH]1	inactive
C#CC(C)(O)CC(C)C (stereo not given)	inactive
Cc1c(C)n(CCN(C)C)c2ccc(C(=O)OCCN(C)C)cc12	inactive
CC(C)(O)c1ccccc1	inactive
C#CC(O)C(CC)CCCC (stereo not given)	inactive
C1=C\CC/C=C\CC/C=C\CC/1	inactive
COc1cc(CCC(C)=O)ccc1O	inactive
C[C@H]1O[C@@H](n2cc(F)c(=O)[nH]c2=O)[C@H](O)[C@@H]1O	inactive
CCCCc1ccc2cccc(S(=O)(=O)O)c2c1	inactive
CN(C)C(=O)Nc1ccccc1	inactive
OCc1ccccn1	inactive
c1ccc(SCCSc2ccccc2)cc1	inactive
CCC(C(=O)NC(N)=O)c1ccccc1 (stereo not given)	inactive
CC(C)=CC(=O)O	inactive
OCC(O)[C@@H](O)[C@H](O)[C@H](O)CO[C@H]1O[C@H](CO)[C@@H](O)[C@H](O)[C@H]1O (stereo not given in full)	inactive

Compound	outcome
C=CCSCC1Nc2cc(Cl)c(S(N)(=O)=O)cc2S(=O)(=O)N1 (stereo not given)	inactive
CSc1ccc(C=O)cc1	inactive
C=C(C)[C@H]1CC=C(C)CC1	inactive
O=[N+]([O-])c1ccc(Oc2ccc([N+](=O)[O-])cc2)cc1	inactive
c1ccc2cnncc2c1	inactive
CCCC(C)C(=O)O (stereo not given)	inactive
c1ccc(CCCc2ccccn2)cc1	inactive
CC(C)(O)C(=O)c1ccc(OCCO)cc1	inactive
CC/C=C\CCCCO	inactive
CCCCCCCCCCCCCCCCCC(=O)OCCCCCCCCCCCCCC(C)C	inactive
CCCCCCOC(=O)CC(CC(=O)OCCCCCC)(OC(=O)CCC)C(=O)OCCCCCC	inactive
CCCCCOC(=O)Nc1nc(=O)n([C@@H]2O[C@H](C)[C@@H](O)[C@H]2O)cc1F	inactive
O=C(O)C(O)[C@H](O)[C@@H](O)[C@H](O)[C@H](O)CO (stereo not given in full)	inactive
COCCOC(=O)CC#N	inactive
CC1(C)OC(=O)Nc2ccc(Br)cc21	inactive
O=C(O)c1ccc[n+]([O-])c1	inactive
COc1cccc(OC)c1	inactive
CC/C=C\C#N	inactive
CC(C)COC(=O)c1ccccc1O	inactive
CCCCCCC(=O)OCC	inactive
